Test results reported in PubChem BioAssay (NCATS).
The source made the active and inactive calls. The call rests on the fitted dose curve; in most records, active means well fitted curve in the direction sought with a large enough effect; inconclusive means small, poorly fitted or top-dose-only effect, or another doubt; inactive means no such curve, though single readings can be large or run the other way.

test: Cellular Toxicity (caspase-3) MRC-5 (AID 659); conditions: MRC-5 cells, luminescence, normalized: DMSO 0%, 10 µM staurosporine 100%; series mostly up to 91.7 µM; caspase-3 activation: at the top concentration;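 further: cells exposed to compound for 16 h at 37 °C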
How it was run: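 Concentration-dependent caspase 3/7 activation is measured in human normal lung fibroblasts (MRC-5) following 16-hour treatment. AC50 values come from standard Hill-equation modeling of luminescence normalized to DMSO and 10 uM staurosporine.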

Structure (SMILES) | caspase-3 activation
Cc1ccccc1C#N | -1.06% (inactive)
CCC=O | 2.11% (inactive)
Oc1c(Cl)ccc(Cl)c1Cl | -1.38% (inactive)
Cc1ccccc1C=O | -0.0928% (inactive)
CN(C)c1cccc(O)c1 | 0.866% (inactive)
Cc1ccc(S(=O)(=O)NC2CCCCC2)cc1 | 0.585% (inactive)
CCOC(=O)OCC | -2.35% (inactive)
CC(C)(O)CCC(C)(C)O | -0.0988% (inactive)
O=Cc1ccccc1Cl | 0.96% (inactive)
CCCCCCCCC/C=C/CC1CC(=O)OC1=O (stereo not given) | 0.0262% (inactive)
Cc1ccc2cccnc2c1 | 0.258% (inactive)
O=Cc1ccc(CO)o1 | 1.74% (inactive)
CCCC(Cl)CCCC(Cl)CCC(Cl)CCC(Cl)CCC(Cl)CCCC(Cl)CCC (stereo not given) | 0.794% (inactive)
Cc1ccc(C)o1 | -0.554% (inactive)
CCCCN(CCO)CCCC | -0.905% (inactive)
C=C(C)C(=O)OCCCCCC | -0.275% (inactive)
CCOc1cccc(N)c1 | 2.09% (inactive)
COC(=O)CCCC(=O)OC | 0.292% (inactive)
O=C1CCCCC1 | 1.74% (inactive)
NC(=O)NC(N)=O | -1.75% (inactive)

Structure (SMILES) | caspase-3 activation
CCOCCOCC | -1% (inactive)
CC(C)N=C=NC(C)C | 0.176% (inactive)
CC(C)=CCl | 0.671% (inactive)
CCC(C)(C)C(=O)O | 1.14% (inactive)
Cc1ccc(C)c(N)c1 | 2.27% (inactive)
CN(C)CCCCl | 2.38% (inactive)
CCCCOCCOCCOCCCC | -1.01% (inactive)
CC/C=C/C#N | 0.785% (inactive)
Cc1cccc2cccnc12 | -0.559% (inactive)
Cc1ccccc1C(=O)O | -1.35% (inactive)
C/C(C=O)=C/c1ccccc1 | -0.0116% (inactive)
O=[N+]([O-])c1c(Cl)cc(Cl)cc1Cl | 0.872% (inactive)
CC(=O)OC(C)=O | -1.22% (inactive)
CNC(=O)c1ccccc1 | 0.578% (inactive)
O=Cc1c(Cl)cccc1Cl | 1.21% (inactive)
c1ccc(Oc2ccccc2)cc1 | -1.91% (inactive)
Clc1cc(Cl)cc(Cl)c1 | -2.11% (inactive)
Cc1ccc(C(C)(C)C)cc1 | -2.12% (inactive)
C=C(C)C(=O)OCC(C)O (stereo not given) | -0.28% (inactive)
O=C(O)c1cc(Cl)cc(Cl)c1 | -1.24% (inactive)
